Measured values taken from PubChem BioAssay (NCATS).
“And” between values parts separate entries of the source, which are not always exact repeats. Identical values can stand only once. Records with an inconclusive call do not appear. The source made the active and inactive calls. Unless noted, calls come from the whole dose curve; as a rule, active = well fitted curve in the direction sought with a large enough effect; inconclusive = small, poorly fitted or top-dose-only effect, or another doubt; inactive = no such curve, though single readings can be large; an effect the other way counts as inactive or inconclusive.

Experiments:
[1] = molecular target: Guanine nucleotide-binding protein G(i) subunit alpha-1 (Homo sapiens) (UniProt P63096); assay: qHTS Assay for Inhibitors of RGS12 GoLoco Motif Activity (Green Fluorophore) (AID 879);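 note: 0% = labeled peptide with Gαi1 and full inhibition = labeled peptide alone without protein; negative values mean loss of peptide binding seen as reduced polarization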
Guanine nucleotide-binding protein G(i) subunit alpha-1 (Homo sapiens), sequence (P63096 whole entry, looked up): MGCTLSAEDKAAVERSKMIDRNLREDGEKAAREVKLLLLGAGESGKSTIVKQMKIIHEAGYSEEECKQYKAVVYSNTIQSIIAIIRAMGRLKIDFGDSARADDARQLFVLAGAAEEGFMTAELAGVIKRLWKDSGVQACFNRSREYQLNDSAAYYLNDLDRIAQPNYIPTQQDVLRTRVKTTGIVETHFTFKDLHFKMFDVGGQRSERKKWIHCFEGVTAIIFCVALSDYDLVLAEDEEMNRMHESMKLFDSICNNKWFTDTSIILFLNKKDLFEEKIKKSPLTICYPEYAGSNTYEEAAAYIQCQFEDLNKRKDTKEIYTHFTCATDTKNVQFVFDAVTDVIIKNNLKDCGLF
Method in brief: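 Fluorescence polarization assay: 50 nM Gαi1 with 10 nM FITC-labeled RGS12 GoLoco peptide in 10 mM Tris pH 7.5, 150 mM NaCl, 0.1 mM GDP, 0.05% NP40, 10 min at room temperature with compound.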

[2] = molecular target: Cytochrome P450 3A4 (Homo sapiens) (UniProt P08684); assay: qHTS Assay for Inhibitors and Substrates of Cytochrome P450 3A4 (AID 884); note: series mostly up to about 57 µM; % is set by controls: 0 for no effect and ±100 for the full control effect; nearly all actives have a fitted effect of over 50% in size
Cytochrome P450 3A4 (Homo sapiens), sequence (P08684 whole entry, looked up): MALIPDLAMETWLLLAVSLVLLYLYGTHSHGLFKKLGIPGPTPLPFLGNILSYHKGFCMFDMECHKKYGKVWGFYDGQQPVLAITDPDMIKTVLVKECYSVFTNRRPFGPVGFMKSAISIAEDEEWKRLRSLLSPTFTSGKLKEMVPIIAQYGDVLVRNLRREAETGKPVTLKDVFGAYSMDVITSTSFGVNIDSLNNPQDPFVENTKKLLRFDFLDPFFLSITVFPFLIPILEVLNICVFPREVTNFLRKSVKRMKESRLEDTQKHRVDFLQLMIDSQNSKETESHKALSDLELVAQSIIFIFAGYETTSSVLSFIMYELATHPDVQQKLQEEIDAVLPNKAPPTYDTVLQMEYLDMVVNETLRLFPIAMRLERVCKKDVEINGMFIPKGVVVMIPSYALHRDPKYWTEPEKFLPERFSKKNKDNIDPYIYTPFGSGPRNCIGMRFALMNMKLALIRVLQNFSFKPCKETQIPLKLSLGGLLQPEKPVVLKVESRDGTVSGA
Method in brief: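 20 nM human CYP3A4 with 25 uM Luciferin-PPXE (at KM) in 200 mM KPO4, preincubated 10 min with compound; NADPH regeneration started a 60 min RT reaction. Luciferin detected by luminescence, normalized to 57 uM ketoconazole as full inhibition.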

[3] = Confirmation and Secondary Assay for Modulators of Hemoglobin Beta Chain Splicing at IVS2 654 locus (AID 910);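 note: HeLa cells stably carrying EGFP split by mutant beta-globin IVS2-654 intron; % of control where 0% means no effect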
Method in brief: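 HeLa cells stably expressing EGFP interrupted by β-globin IVS2-654 intron, seeded overnight in Opti-MEM/2% FCS, then treated 2 days at 37 °C. Restored splicing read as total peak GFP intensity per well by laser scanning cytometry (488 nm excitation, 500–520 nm emission); 500 nM antisense PNA as control.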

[4] = qHTS Assay for Identification of Small Molecule Agonists for Thrombopoietin (TPO) Signaling Pathway (AID 917); note: % is set by controls: 0 for no effect and ±100 for the full control effect
Method in brief: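 Luminescence from a Glycoprotein IIb promoter–driven luciferase reporter served as read-out in murine Ba/F3 cells carrying the human TPO receptor. Cells, deprived of IL-3 overnight, received compounds with 26 pM TPO and were incubated 24 hrs at 37 C.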

[5] = Confirmation and Secondary Assay for Modulators of Hemoglobin Beta Chain Splicing at IVS2 705 locus (AID 930);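 note: HeLa cells stably expressing the EGFP-705 splicing reporter; series mostly up to about 46 µM; % of control where 0% means no effect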
Method in brief: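 Restored EGFP fluorescence after 2-day compound exposure reports splicing correction in IVS2-705 EGFP reporter HeLa cells; positive control was 500 nM splice-blocking PNA oligo. Signal measured as well total peak GFP intensity (488 nm excitation).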

[6] = molecular target: Pyruvate kinase (Leishmania mexicana) (UniProt Q27686); assay: qHTS Validation Assay for Inhibitors of Leishmania Mexicana Pyruvate Kinase (AID 945);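 note: 0% = DMSO only neutral control wells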
Pyruvate kinase (Leishmania mexicana), sequence (Q27686 2-499 E452W): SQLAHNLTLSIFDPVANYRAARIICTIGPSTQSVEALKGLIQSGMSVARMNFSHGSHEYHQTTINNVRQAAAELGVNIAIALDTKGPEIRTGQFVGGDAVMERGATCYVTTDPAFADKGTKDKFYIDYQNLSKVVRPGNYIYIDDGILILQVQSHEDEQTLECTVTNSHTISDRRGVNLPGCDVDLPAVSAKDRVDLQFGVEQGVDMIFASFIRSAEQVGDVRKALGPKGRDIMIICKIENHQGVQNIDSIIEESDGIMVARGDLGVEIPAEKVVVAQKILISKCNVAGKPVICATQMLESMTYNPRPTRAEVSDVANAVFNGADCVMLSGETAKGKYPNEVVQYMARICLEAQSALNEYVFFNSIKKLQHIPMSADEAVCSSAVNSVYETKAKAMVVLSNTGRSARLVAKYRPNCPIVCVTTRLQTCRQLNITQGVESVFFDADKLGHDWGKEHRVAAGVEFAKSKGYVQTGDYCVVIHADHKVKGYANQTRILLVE
Method in brief: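 Purified LmPYK (E451W mutant, 0.2 nM) was incubated 1 h at room temperature with 0.5 mM PEP and 0.1 mM ADP in 50 mM imidazole pH 7.2, 50 mM KCl, 7 mM MgCl2; ATP formed was read by PKLight luminescence, normalized to DMSO wells.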

[7] = Cellular Toxicity (caspase-3) Hek293 (AID 664);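 note: cells exposed to compound for 16 h at 37 °C before readout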
Method in brief: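 HEK293 cells were exposed to compounds in complete medium for 16 hr at 37 °C, then caspase-3/7 activity was read by Caspase-Glo 3/7 luminescence after 20 min at room temperature. Data normalized to DMSO and 100 uM tamoxifen; AC50 from Hill fits.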

[8] = Cellular Toxicity (caspase-3) N2a (AID 665);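 note: compound exposure lasted 16 h at 37 °C before readout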
Method in brief: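 Mouse N2a neuroblastoma cells (1500/well) were treated with compounds for 16 h at 37 °C, then caspase-3/7 activity was read by Caspase-Glo luminescence after 1 h at room temperature. Data were normalized to DMSO and 10 uM staurosporine; AC50 from Hill fits.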

[9] = Cellular Toxicity (caspase-3) NIH 3T3 (AID 666);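 note: caspase signal read after 16 h compound exposure; 0% = DMSO basal and 100% = 100 µM tamoxifen stimulation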
Method in brief: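 Mouse NIH 3T3 fibroblasts (1000 cells/well) were treated with compound for 16 hr at 37°C in complete medium; caspase-3/7 activity was read by Caspase-Glo luminescence. Normalized to DMSO and 100 uM tamoxifen; AC50 from Hill fits.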

[10] = Cellular Toxicity (caspase-3) Renal Proximal Tubule (AID 667);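 note: cells exposed to compound for 16 hours at 37 °C before detection; 0% = DMSO basal and 100% = 10 µM staurosporine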
Method in brief: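 AC50 derived by standard Hill fit of concentration-response data, normalized between DMSO basal and 10 uM staurosporine as 100% stimulation. Cells: primary rat kidney proximal tubule, 16 h treatment at 37 °C.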

[11] = molecular target: Cytochrome P450 2C9 (Homo sapiens) (UniProt P11712); assay: qHTS Assay for Inhibitors and Substrates of Cytochrome P450 2C9 (AID 883); note: nearly all actives have a fitted effect of over 60% in size; note: potency is the fitted concentration of half-maximal effect
Cytochrome P450 2C9 (Homo sapiens), sequence (P11712 whole entry, looked up): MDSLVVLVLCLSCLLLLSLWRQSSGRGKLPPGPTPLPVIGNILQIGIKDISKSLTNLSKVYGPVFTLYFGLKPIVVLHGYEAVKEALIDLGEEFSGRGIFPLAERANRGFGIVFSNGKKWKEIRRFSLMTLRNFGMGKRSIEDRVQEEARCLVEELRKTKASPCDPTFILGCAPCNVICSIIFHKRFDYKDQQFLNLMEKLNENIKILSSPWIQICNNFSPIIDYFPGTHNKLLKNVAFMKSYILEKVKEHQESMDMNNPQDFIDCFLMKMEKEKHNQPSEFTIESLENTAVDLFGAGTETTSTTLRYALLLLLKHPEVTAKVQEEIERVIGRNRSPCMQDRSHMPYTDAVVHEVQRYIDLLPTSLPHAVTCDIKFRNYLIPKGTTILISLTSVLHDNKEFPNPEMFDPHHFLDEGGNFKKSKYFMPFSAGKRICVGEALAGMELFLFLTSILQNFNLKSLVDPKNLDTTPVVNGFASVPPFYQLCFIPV
Method in brief: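 Signal: luciferase luminescence reporting luciferin produced by CYP2C9. Conditions: 10nM enzyme, Luciferin-H 100uM at KM, 25mM KPO4, 37C, 60 min NADPH-driven reaction. Reference: 57uM sulphaphenazole as 100% inhibition.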

[12] = molecular target: Cytochrome P450 2D6 (Homo sapiens) (UniProt P10635); assay: qHTS Assay for Inhibitors and Substrates of Cytochrome P450 2D6 (AID 891); note: nearly all actives have a fitted effect of over 60% in size; note: potency is the fitted concentration of half-maximal effect
Cytochrome P450 2D6 (Homo sapiens), sequence (P10635 whole entry, looked up): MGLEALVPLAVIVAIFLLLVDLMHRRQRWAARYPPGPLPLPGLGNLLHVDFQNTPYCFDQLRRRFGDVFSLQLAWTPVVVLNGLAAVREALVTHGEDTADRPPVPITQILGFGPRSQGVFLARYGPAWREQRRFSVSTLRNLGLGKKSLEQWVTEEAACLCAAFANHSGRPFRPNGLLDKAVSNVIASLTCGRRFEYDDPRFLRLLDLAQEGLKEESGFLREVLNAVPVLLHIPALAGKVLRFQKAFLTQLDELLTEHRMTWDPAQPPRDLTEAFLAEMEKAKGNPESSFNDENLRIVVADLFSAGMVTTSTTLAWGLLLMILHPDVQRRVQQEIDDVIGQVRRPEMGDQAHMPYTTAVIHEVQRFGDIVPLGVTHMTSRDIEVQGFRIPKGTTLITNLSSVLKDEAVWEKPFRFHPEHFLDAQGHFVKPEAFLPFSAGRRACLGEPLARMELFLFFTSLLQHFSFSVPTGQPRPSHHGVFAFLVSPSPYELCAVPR
Method in brief: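 Human CYP2D6 (5 nM) with 30 uM Luciferin-ME EGE (at Km) in 100 mM KPO4, compound preincubated 10 min, then NADPH regeneration system for 60 min at room temperature. Luciferin read by luminescence; normalized to 1.43 uM quinidine.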

[13] = molecular target: Cytochrome P450 2C19 (Homo sapiens) (UniProt P33261); assay: qHTS Assay for Inhibitors and Substrates of Cytochrome P450 2C19 (AID 899); note: nearly all actives have a fitted effect of over 60% in size; note: potency is the fitted concentration of half-maximal effect
Cytochrome P450 2C19 (Homo sapiens), sequence (P33261 whole entry, looked up): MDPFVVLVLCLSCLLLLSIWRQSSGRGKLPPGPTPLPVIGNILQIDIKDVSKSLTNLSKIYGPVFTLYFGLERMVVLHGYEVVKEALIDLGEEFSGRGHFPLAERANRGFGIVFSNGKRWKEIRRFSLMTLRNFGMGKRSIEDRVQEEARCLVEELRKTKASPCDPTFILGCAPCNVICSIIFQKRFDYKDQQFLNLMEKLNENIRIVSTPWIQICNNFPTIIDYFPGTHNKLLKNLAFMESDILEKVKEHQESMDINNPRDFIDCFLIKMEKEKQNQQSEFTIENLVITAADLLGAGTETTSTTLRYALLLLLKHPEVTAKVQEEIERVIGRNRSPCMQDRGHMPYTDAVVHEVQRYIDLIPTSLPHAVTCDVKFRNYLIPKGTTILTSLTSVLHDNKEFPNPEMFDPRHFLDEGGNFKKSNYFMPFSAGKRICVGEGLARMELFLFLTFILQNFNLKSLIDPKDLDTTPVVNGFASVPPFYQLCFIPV
Method in brief: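 Signal comes from luciferase acting on luciferin released by CYP2C19-mediated hydroxylation of Luciferin-H EGE, 10uM (KM). Assay mix: 5nM enzyme, 50mM KPO4; 60 min at 37C with NADPH regeneration. Data normalized against 57uM ketoconazole.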

[14] = Cell Viability - LYMP2-001 (AID 921);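 note: series mostly up to about 92 µM; cells exposed to compound for 24 h at 37 °C; 0% = DMSO only and full inhibition = tetraoctylammonium bromide control wells; nearly all actives have a fitted effect of over 70% in size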
Method in brief: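 Steps: seed 2500 lymphoblastoid cells/well; 5 hr, 37 C; add compound; 24 hr, 37 C; CellTiter-Glo reagent, 30 min room temperature; read luminescence. Concentration-response modeled by Hill equation for AC50.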

[15] = MultiTox-Fluor Cytotoxicity Assay - LYMP1-001 - Dead Cells (AID 946);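 note: 0% = DMSO and 100% = tetraoctylammonium bromide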
Method in brief: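 Seed 2500 LYMP1-001 cells/well, incubate 5 hr at 37 C; add compound, 16 hr at 37 C; add MultiTox-Fluor reagent, 60 min RT; read dead-cell fluorescence Ex/Em=485/520. Normalize to DMSO and 15 uM tetraoctylammonium bromide.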

[16] = qHTS Assay for Identification of Small Molecule Antagonists for NFkB Signaling Pathway (AID 895; active = well fitted inhibition curve with a large enough effect in the signal ratio, with a control signal flat, not every such curve was filed as active; the % refers to the signal ratio; note: % is set by controls: 0 for no effect and ±100 for the full control effect)
Method in brief: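 ME-180 NFkB-bla cells (beta-lactamase under NFkB response element), plated overnight, treated with compound then 10 pM TNF alpha (about EC50) for 5 hrs at 37 C. LiveBLAzer FRET read at 460/530 nm emission, 405 nm excitation.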

[17] = qHTS Assay for Identification of Small Molecule Agonists for Hypoxia Response Element Signaling Pathway (AID 914; active = well fitted activation curve with a large enough effect in the signal ratio, with a control signal flat, not every such curve was filed as active; the % refers to the signal ratio; note: potency is the fitted concentration of half-maximal effect; for activation: % of control where 0% means no effect); conditions: ME-180 (cervical carcinoma) HRE-bla reporter, beta-lactamase ratio, CoCl2, 17 h; activation: hits give high values
Method in brief: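 AC50 values come from titration-series %Activity, taken as the 460/530nm ratio of CCF4 fluorescence (excitation 405nm). CellSensor HRE-bla ME-180 cells were treated 17 hours at 37 C with compound plus an EC50 level of CoCl2.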

[18] = molecular target: Cytochrome P450 3A4 (Homo sapiens) (UniProt P08684); assay: qHTS Assay for Activators of Cytochrome P450 3A4 (AID 885); note: nearly all actives have a fitted effect of over 65% in size
Method in brief: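 Steps: enzyme/substrate mix dispensed; compound added, 10 min RT; NADPH regeneration solution added, 60 min RT; luciferin detection buffer stops reaction; 20 min later luminescence measured.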

[19] = molecular target: Muscarinic acetylcholine receptor M1 (Rattus norvegicus) (UniProt P08482); assay: qHTS Assay for Antagonists of Acetylcholine Muscarinic M1 Receptor: Kinetic Measurement of Intracellular Calcium Response (AID 943); note: nearly all actives have a fitted effect of over 75% in size; note: potency is the fitted concentration of half-maximal effect
Muscarinic acetylcholine receptor M1 (Rattus norvegicus), sequence (P08482 whole entry, looked up): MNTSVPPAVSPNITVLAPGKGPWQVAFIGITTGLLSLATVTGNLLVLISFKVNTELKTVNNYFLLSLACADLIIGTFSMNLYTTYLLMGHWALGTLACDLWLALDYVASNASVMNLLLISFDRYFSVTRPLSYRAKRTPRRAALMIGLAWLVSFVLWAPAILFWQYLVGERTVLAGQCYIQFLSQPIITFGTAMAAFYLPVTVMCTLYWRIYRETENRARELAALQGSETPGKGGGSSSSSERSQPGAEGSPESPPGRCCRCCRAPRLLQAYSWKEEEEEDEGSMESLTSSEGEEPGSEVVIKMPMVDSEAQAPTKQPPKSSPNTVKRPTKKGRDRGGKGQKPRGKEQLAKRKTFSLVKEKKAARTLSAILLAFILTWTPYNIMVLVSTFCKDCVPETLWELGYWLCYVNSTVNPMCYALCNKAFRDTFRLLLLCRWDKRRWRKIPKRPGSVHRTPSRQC
Method in brief: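 CHO cells stably expressing rat M1 were loaded with no-wash Fluo-4 dye for 1 h at 37C, pre-incubated 10 min with compound, then challenged with EC80 carbachol (100 nM final); kinetic calcium read 4 min, peak/basal ratio.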

[20] = qHTS Assay for Identification of Small Molecule Antagonists for Thrombopoietin (TPO) Signaling Pathway (AID 918); conditions: TPO-dependent cell signaling reporter, antagonist mode; note: potency is the fitted concentration of half-maximal effect; nearly all actives have a fitted effect of over 60% in size
Method in brief: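 Murine Ba/F3 cells stably expressing human TPO receptor and a Glycoprotein IIb promoter–luciferase reporter were IL-3-starved overnight, treated with compounds plus TPO (26 pM final, its EC50) for 24 hrs at 37 C, then read by luminescence.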

O=c1n(CCCN2CCN(c3cccc(Cl)c3)CC2)nc2ccccn12
inactive: outcome [1] | Potency [2] | Potency [3] | outcome [4] | Potency [5] | outcome [6]

NC(=O)c1cnccn1
inactive: outcome [7] | outcome [8] | outcome [9] | outcome [10] | outcome [1] | Potency [11] | Potency [2] | Potency [12] | Potency [13] | Potency [3] | outcome [4] | Potency [14] | Potency [5] | outcome [6] | outcome [15]

CCOC(=O)N1CCC(=C2c3ccc(Cl)cc3CCc3cccnc32)CC1
inactive: outcome [1] | Potency [16] | Potency [3] | Potency [5] | outcome [6]
active: Potency [17] 15.8 µM

N[C@@H]1CONC1=O
inactive: outcome [1] | Potency [11] | outcome [18] | outcome [4] | outcome [6]

CCCCNc1cc(C(=O)O)cc(S(N)(=O)=O)c1Oc1ccccc1
inactive: outcome [1] | Potency [16] | Potency [3] | outcome [4] | Potency [5] | Potency [19] | outcome [6]

C1COC(NC(C2CC2)C2CC2)=N1
active: Potency [12] 398 nM
inactive: outcome [1] | Potency [11] | outcome [18] | Potency [13] | outcome [4] | Potency [19] | outcome [6]

CC(C)NCC(O)COc1ccc(COCCOC(C)C)cc1 (stereo unspecified)
inactive: outcome [1] | Potency [2] | outcome [4] | outcome [6]

Clc1cccc(Cl)c1NC1=NCCN1
active: Potency [11] 7.94 µM | Potency [13] 5.01 µM
inactive: outcome [1] | outcome [4] | outcome [6]

CCOC(=O)C1=C[C@@]2(CC)CCCN3CCc4c(n1c1ccccc41)[C@H]32
inactive: outcome [1] | Potency [11] | outcome [18] | Potency [13] | outcome [4] | outcome [6]
active: Potency [12] 39.8 µM and 6.31 µM

OC(CN1CCC(Cc2ccc(F)cc2)CC1)c1ccc(Cl)cc1 (stereo unspecified)
active: Potency [19] 0.398 µM
inactive: outcome [1] | Potency [2] | outcome [6]

Cc1ccc2c(c1)C(=O)[C@@]1(O)CCN(c3ccccc3)C1=N2
active: Potency [13] 7.94 µM

CC(C[N+](C)(C)C)OC(N)=O (stereo unspecified)
inactive: Potency [2] | Potency [3] | Potency [5]

N#Cc1ccc(C(c2ccc(C#N)cc2)n2cncn2)cc1
inactive: activation [17] -2.88%

CCN(CC)CCCC(C)Nc1nc(C)cc(Nc2ccc3nc(C)cc(N)c3c2)n1 (stereo unspecified)
inactive: Potency [2]

Nc1nc2ccc(OC(F)(F)F)cc2s1
inactive: outcome [1] | outcome [4]

O=NN(CCCl)C(=O)NCCCl
inactive: outcome [1] | Potency [3] | outcome [4] | Potency [5] | outcome [6]

NC(=O)c1ccc(-c2nc(-c3ccc4c(c3)OCO4)c(-c3ccccn3)[nH]2)cc1
inactive: outcome [18]

CNC[C@H](O)c1cccc(O)c1
inactive: outcome [1] | outcome [4] | Potency [19] | outcome [6]

Cc1cc2c(C(C)C)c(O)c(O)c(C=O)c2c(O)c1-c1c(C)cc2c(C(C)C)c(O)c(O)c(C=O)c2c1O
inactive: Potency [3] | Potency [5]

Cc1cnc(NC(=O)C2=C(O)c3ccccc3S(=O)(=O)N2C)s1
inactive: outcome [1] | Potency [16] | Potency [3] | Potency [5] | outcome [6]

O=C(O)COCCN1CCN(C(c2ccccc2)c2ccc(Cl)cc2)CC1 (stereo unspecified)
inactive: Potency [3] | Potency [5]

Cc1[nH]c(=O)c(C#N)cc1-c1ccc2nccn2c1
inactive: outcome [1] | outcome [4] | outcome [6]

NCCc1ccc(O)c(O)c1
inactive: outcome [1] | Potency [3] | Potency [5] | Potency [19] | outcome [6]

CCN(CC)CCCC(C)Nc1ccnc2cc(Cl)ccc12 (stereo unspecified)
inactive: Potency [3] | Potency [5]

CCc1ccc(CCOc2ccc(CC3SC(=O)NC3=O)cc2)nc1 (stereo unspecified)
inactive: outcome [18] | Potency [3] | Potency [5]

Cc1ccccc1C(OCCN(C)C)c1ccccc1 (stereo unspecified)
inactive: Potency [3] | Potency [5]

CCn1cc(C(=O)O)c(=O)c2cc(F)c(N3CCNC(C)C3)c(F)c21 (stereo unspecified)
inactive: Potency [2] | Potency [3] | Potency [5]

CCN(c1ccccc1)c1cc(NC)[n+](C)c(C)n1
active: Potency [12] 3980 nM

Cc1[nH]c(=O)c(C#N)cc1-c1ccncc1
inactive: outcome [1] | outcome [4] | outcome [6]

CN1CCN(CCCN2c3ccccc3Sc3ccc(C(F)(F)F)cc32)CC1
active: Potency [20] 15.8 µM
inactive: outcome [1] | Potency [3] | Potency [5] | outcome [6]

COc1ccc2nc(S(=O)Cc3ncc(C)c(OC)c3C)[nH]c2c1 (stereo unspecified)
inactive: Potency [11] | outcome [18] | Potency [12] | activation [17] -6.85% and -23.9%

CCCc1nc2c(C)cc(-c3nc4ccccc4n3C)cc2n1Cc1ccc(-c2ccccc2C(=O)O)cc1
inactive: Potency [3] | Potency [5]

NC[C@H](O)c1ccc(O)c(O)c1
inactive: outcome [1] | outcome [6]

CCCc1nn(C)c2c(=O)[nH]c(-c3cc(S(=O)(=O)N4CCN(C)CC4)ccc3OCC)nc12
inactive: Potency [3] | Potency [5]

CC(C)(C)NCC(O)c1ccc(O)c(CO)c1 (stereo unspecified)
inactive: Potency [3] | Potency [5]

Cc1cn[nH]c1
inactive: outcome [1] | outcome [4] | outcome [6]
